Consider 58 compounds from PubChem BioAssay AID504332 (National Center for Advancing Translational Sciences (NCATS), 2011).

Molecules are shown by their SMILES. Out of some 350,000 compounds screened, about 31,000 (8.9%) were called active. Roughly 15% stayed inconclusive and do not appear here. The entries come from a sample that favours actives as a whole. A call without a number means that no potency is given here. Unmarked numbers belong to inactive results. Calls follow the shape of the dose curve; as a rule, active = well fitted inhibition curve with a large enough effect; inconclusive = small, poorly fitted or top-dose-only effect; inactive = no such curve, though single readings can be large or run the other way.
Potency is read from the fitted curve at half-maximal effect.

Chain of Histone-lysine N-methyltransferase EHMT2 (Homo sapiens) (Q96KQ7 913-1193 limits assumed): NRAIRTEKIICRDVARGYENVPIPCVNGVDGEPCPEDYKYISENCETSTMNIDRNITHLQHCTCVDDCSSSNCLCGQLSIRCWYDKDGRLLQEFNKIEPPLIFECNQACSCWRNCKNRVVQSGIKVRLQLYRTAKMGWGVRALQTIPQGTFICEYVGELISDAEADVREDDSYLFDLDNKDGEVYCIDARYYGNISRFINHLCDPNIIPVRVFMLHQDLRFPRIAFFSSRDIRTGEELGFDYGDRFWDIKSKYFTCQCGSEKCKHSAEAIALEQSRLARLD

The assay has as its target Histone-lysine N-methyltransferase EHMT2 (Homo sapiens) (UniProt Q96KQ7). The experiment in a line: qHTS Assay for Inhibitors of Histone Lysine Methyltransferase G9a. Also: nearly all actives have a fitted effect of over 75% in size. The settings on record: G9a H3K9 monomethylation, AlphaScreen, 2 h; series mostly up to 59 µM. Summed up: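 Signal arises when biotinylated H3K9 peptide, once monomethylated, bridges streptavidin donor and antibody-captured acceptor beads. Enzyme at 20 nM was preincubated 15 min with test compounds; peptide 500 nM and SAM 20 uM then reacted for 2 h.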
Background: In qHTS, concentration-response curves come from the screen itself.
As for `COc1ccc(Cc2nnc(SCC(=O)Nc3ccc(C)c(Cl)c3)[nH]c2=O)cc1`, the activity, negative = inhibition is -0.286% [at 102 µM].

With `COc1cccc(-c2noc(C3CCCN(C(=O)c4ccc(F)cc4)C3)n2)c1` (stereo not drawn), the Potency result is “inactive”.

For the compound `Cc1ccc2[nH]c(C)c(CCNC(=O)NC3CCCCC3)c2c1`, the Potency result was “inactive”. On to `C=CCC1=C/C(=C\c2c(N)n3nc(CC(=O)N4CCOCC4)sc3nc2=O)C=C(OC)C1=O`, for which the Potency entry was “inactive”. Still for that read-out and setting: to `O=C(CSc1ncn[nH]1)Nc1nsc(-c2ccccc2)n1` belongs “inactive”; to `CN(C)CCOc1ccc(Cl)cc1C(C)(C)C`, 8.91 µM (active).

With `Cc1ccc(NC(=O)CCCn2c(=O)c3cccn3c3ccccc32)cc1Cl`, the Potency entry was “inactive”. Same read-out and setting: to `CC1=C(c2ccc(Cl)cc2)S(=O)(=O)N=C1N1CCN(c2cc(C)ccc2C)CC1` belongs “inactive”; to `COCCNc1ncnc2c1c(-c1ccccc1)cn2-c1ccc(C)c(Cl)c1`, “inactive”.

Turning to `CC(=O)NNc1cc(=O)c2c(=O)n(C)c(=O)n(C)c2[nH]1`, the Potency entry was “inactive”. `COc1cccc(CNS(=O)(=O)c2ccc3c(c2)CC(C)N3C(C)=O)c1` (stereo not drawn): the Potency result was “inactive”.

Regarding `CC(C)(C)c1ccc(SCCc2ccncc2)cc1`, the Potency entry was “inactive”. The same measure, in the same setting: with `C=CCOC(=O)C1=C(C)NC(SCC(=O)OCC)=C(C#N)C1c1ccc(C)cc1` (stereo not drawn) the entry was “inactive”; with `CN(C)c1ccc(C2Nc3ccccc3C(=O)N2NS(=O)(=O)c2ccccc2)cc1` (stereo not drawn), 39.8 µM (active). Turning to `C/C(=N\NC(=S)NCc1ccccc1)c1ccc(Cl)cc1`, the Potency entry is “inactive”. Consider `Cc1ccc(N2C(=O)c3ccccc3C2(O)c2ncc[nH]2)cc1` (stereo not drawn), for which the Potency was 7.08 µM (active). As for `COc1ccc(CCNC(=O)c2ccc(-n3c(C)cc4c3CCCC4)cc2)cc1OC`, the Potency result is “inactive”. As to `COc1ccc(C(C(O)C(=O)c2c[nH]c3ccccc23)N2CCN(c3ccccc3)CC2)cc1` (stereo not drawn), the Potency was 25.1 µM (active).

On to `CC12CCC(=O)N1C(C(=O)Nc1ccc(F)c(F)c1F)CS2` (stereo not drawn), for which the activity, negative = inhibition was 13.3% [at 12.7 µM]. Still for that read-out and setting: to `Cc1cccc(N2CCN(C(C)C(=O)N3CCc4ccccc43)CC2)c1C` (stereo not drawn) belongs 24.8% [at 102 µM]. In the case of `COc1ccc(CNC(=O)C(c2ccc(O)cc2)N(Cc2ccco2)C(=O)c2snc(C(N)=O)c2N)cc1` (stereo not drawn), the Potency result was “inactive”. On the same count and under the same terms, to `O=C(CSc1ncc(CO)n1Cc1ccc(Cl)cc1)NCc1ccc(F)cc1` belongs “inactive”. `Cc1ccccc1NC(=O)NCC1CCN(Cc2cccc(Cl)c2)CC1`: the activity, negative = inhibition was 2.62% [at 2.33 µM]. Turning to `COC(=O)C1=C(C)Nc2ncnn2C1c1ccco1` (stereo not drawn), the activity, negative = inhibition is 3.2% [at 12.7 µM]. As for `COc1ccc(C(=O)CC(=O)C(=O)Nc2cc([N+](=O)[O-])ccc2OC)cc1`, the activity, negative = inhibition is 13.4% [at 102 µM]. With `O=C(CSc1nc2[nH]c(=O)[nH]c(=O)c2s1)Nc1cccc(F)c1`, the activity, negative = inhibition is 24.5% [at 12.7 µM]. Regarding `O=C(/C=C/c1ccccc1)N/C(=C/c1ccccc1)C(=O)Nc1ccccc1O`, the activity, negative = inhibition is -41.1% [at 102 µM].

Take `Cc1nn(C(C)C(=O)NCCC2=CCCCC2)c(=O)c2nn(-c3ccccc3)c(C)c12` (stereo not drawn): the activity, negative = inhibition was 18.6% [at 102 µM]. For `Cc1cccc(C)c1NC(=O)COC(=O)c1c(C)nn(-c2ccccc2)c1C`, the Potency is 11.2 µM (active). On the same count and under the same terms, with `Nc1ccc(-c2nnc(-c3ccccc3)o2)cc1` the entry was “inactive”. In the case of `Cc1nc2nc(SCC(=O)c3ccccc3)[nH]c2cc1Br`, the Potency entry is “inactive”. Same read-out and setting: with `CC1CCCN(C(=O)c2ccc3c(c2)C(=O)N(CCC2=CCCCC2)C3=O)C1` (stereo not drawn) the figure was 39.8 µM (active). For the compound `CC1(C)CC(=O)C=C(c2ccc(Cl)c(C(F)(F)F)c2)C1`, the activity, negative = inhibition is -9.47% [at 0.501 µM].

With `CC(OC(=O)CNC(=O)c1cccc(F)c1)C(=O)NC1CCCCC1C` (stereo not drawn), the activity, negative = inhibition is 2.6% [at 102 µM]. Take `CCc1cccc(NC(=O)C2CCCN(S(=O)(=O)c3ccc4[nH]c(=O)ccc4c3)C2)c1` (stereo not drawn): the Potency result was “inactive”. Consider `CO[C@H]1[C@@H]2C=CO[C@@H](O[C@H]3O[C@@H](CO)[C@H](O)[C@@H](O)[C@@H]3O)[C@@H]2[C@@]2(CO)O[C@@H]12`, for which the activity, negative = inhibition is -4.51% [at 2.33 µM].

As for `Cc1cc(Br)ccc1NC(=O)Cn1cnc2sc(C)c(S(=O)(=O)N3CCN(C)CC3)c2c1=O`, the Potency entry was “inactive”. For the compound `C=CCN(C(=O)Nc1ccc2c(c1)nc(C)n2C)c1ccccc1`, the activity, negative = inhibition is 10.6% [at 12.7 µM]. On to `Cc1cccc(C)c1N1CCN(S(=O)(=O)N2CCOCC2)CC1`, for which the Potency was 39.8 µM (active). Same read-out and setting: with `CCOC(=O)c1[nH]c(C)c(CCC(=O)NCc2ccccc2C)c1C` the entry was “inactive”.

As for `Clc1ccc(C2=CSC3=Nc4cccc5cccc(c45)N23)cc1`, the Potency was 3.55 µM (active). Same read-out and setting: with `COc1ccc(/C=C(\NC(=O)c2ccccc2)C(=O)NCCN2CCOCC2)cc1OC` the entry was “inactive”; with `CCCN(CCC)C(=S)Nc1cc(C(=O)OC)ccc1C(=O)OC`, “inactive”; with `O=C(NNC(=S)NCCCN1CCOCC1)c1ccncc1`, 20 µM (active). Take `Cc1ccnc(-n2sc3ccccc3c2=O)n1`: the Potency is 1 µM (active). In the case of `COc1ccc(C(=O)NN2C(=O)C3C(c4ccccc4)C=CC(c4ccccc4)C3C2=O)cc1` (stereo not drawn), the Potency entry was “inactive”.

Turning to `CC(C)c1ccc(NC(=O)Cn2ncc3ccccc32)cc1`, the Potency result was “inactive”. For `COc1ccccc1-c1oc2ccccc2c1C#CCCCCO`, the activity, negative = inhibition was 7.94% [at 0.501 µM]. Turning to `COc1ccc(C23NCCN2C(=O)c2ccccc23)cc1` (stereo not drawn), the Potency result was “inactive”. Same read-out and setting: with `Cc1cccn2c(=O)c(C(=O)NC(C)c3ccccc3)cnc12` (stereo not drawn) the entry was “inactive”; with `CCOCCCNc1nc(-c2ccccc2)nc2ccccc12`, “inactive”; with `CS(=O)(=O)N1CCc2nc(-c3ccccc3)sc2C1`, “inactive”. Still for that read-out and setting: with `CCc1nc2cccnc2n1-c1ccc(C(=O)O)cc1` the figure was 35.5 µM (active); with `COc1ccccc1C(=O)COC(=O)CSCC(=O)Nc1cc(C)on1`, “inactive”. On to `CCCCCN(C(=O)CCC(=O)OCCOc1ccc(OC)cc1)c1c(N)n(CCCC)c(=O)[nH]c1=O`, for which the Potency entry is “inactive”. Take `CC(=O)N1CCOc2ccc(S(=O)(=O)N3CCN(c4cccc(C(F)(F)F)c4)CC3)cc21`: the Potency entry was “inactive”. Regarding `Cc1ccc(S(=O)(=O)N(C)C)cc1NC(=O)C(C)OC(=O)c1ccc2ccccc2n1` (stereo not drawn), the activity, negative = inhibition is 10.5% [at 2.33 µM].

Consider `COc1ccc(S(=O)(=O)N2CCOCC2)cc1C(=O)NC1CCCCC1`, for which the activity, negative = inhibition was 18.8% [at 102 µM].
